Test results taken from PubChem BioAssay AID463173 (ICCB-Longwood Screening Facility, Harvard Medical School, 2010).
The whole screen tested about 52,000 compounds, of which about 1,700 (3.3%) were called active. The sample holds actives, similar compounds and a random draw of the others, so the mix is not that of the screen. Values without a mark were called inactive. Rule as the data show it: active = survival mostly below about 52% (no sharp cut-off); inactive = mostly above about 56%.

These compounds were tested on Wild type (assay: S. aureus survival, RN4220 and DeltatarO strains – OD600, teichoic acid synthesis inhibitors, primary screen (AID 463173)). Conditions: S. aureus RN4220 wild type/DeltatarO growth, OD600, 18 h, active compounds read low, screened at 18.75 µg/mL (by protocol).
`Cc1nn2c(C)c(C(=O)NCC(C)c3ccccc3)cnc2c1-c1ccccc1` (configuration not stated) showed a survival of 75%. With `COc1cc(OC)c(NC(=O)c2cn(C3CCCC3)c(=O)c3c2c2ccccc2n3C)cc1Cl` the survival was 80%. In the case of `Cc1cccc(NC(=O)c2cc(-c3ccc4c(c3)OCCO4)on2)c1`, the survival is reported as 78%. With `COc1ccc(-c2cn3c(n2)sc2cc(C(=O)NCCCN4CCCCC4)ccc23)cc1` the survival was 81%. With `CCCCC(=O)OCc1cc(=O)n2nc(C3CC3)sc2n1` the survival was 135%. `COc1ccc(OC)c(NC(=O)N2c3ccccc3Sc3ccccc32)c1` gave a survival of 19%. Work on `CCC(Sc1nc2ccncc2[nH]1)C(=O)Nc1cc(Cl)ccc1C` (configuration not stated) yielded a survival of 126%. `O=C(Nc1ccc2c(c1)N(C1CCCC1)C(=O)c1ccccc1S2)c1ccccc1` showed a survival of 75%. `COc1ccccc1NC(=O)CN(c1ccc(C(C)C)cc1)S(=O)(=O)c1c(C)noc1C` was tested, and the survival was 88%. `O=c1c(NCc2cccs2)nccn1-c1ccccc1` showed a survival of 74%. `CCOC(=O)c1cc(C(C)(C)C)oc1CN` was tested, and the survival was 95%. In the case of `COCCCn1c(SCc2ccccc2F)nc2c(sc3ccccc32)c1=O`, the survival is reported as 98%. `CCN1CCN(C(=O)Cn2ncc3c4ccccc4n(Cc4ccccc4F)c3c2=O)CC1` showed a survival of 82%. In the case of `O=C(CSc1ncc(-c2ccccc2)[nH]1)Nc1cccc(Br)c1`, the survival is reported as 13%. `CCCCOc1nnc(-c2ccc(OCC)cc2)c2ccccc12` was tested, and the survival was -1% (active). `COC(=O)c1ccc(NC(=O)C(=O)NCC(c2cccnc2)N2CCc3ccccc32)cc1` (configuration not stated) was tested, and the survival was 47%. Work on `COc1ccc(-n2c(=O)c3sc4ccccc4c3n(Cc3ccccc3C)c2=O)cc1OC` yielded a survival of 89%. `COc1ccccc1C(=O)Nc1nnc(SCc2cc(=O)c3ccccc3[nH]2)s1` was tested, and the survival was 72%. `O=C(Nc1ccc(Cl)c(C(F)(F)F)c1)C1CCN(S(=O)(=O)c2cccc3nonc23)CC1` showed a survival of 90%. `Cc1cc(-n2c(C)nc3ccccc3c2=O)ccc1NC(=O)c1ccc([N+](=O)[O-])cc1` gave a survival of 82%. `CCOC(=O)Cc1c(C)nc2cc(C)nn2c1C` gave a survival of 106%. For `COc1ccc(-c2nc3c(c(SCC(=O)Nc4ccccc4F)n2)Cc2cc(C)ccc2O3)cc1`, the survival was 80%. For `Cc1ccc(CN2C(=O)C(=O)c3cc(Br)cc(C)c32)cc1`, the survival was 40%. Compound `COc1cccc(CNC(=O)C(=O)Nc2c3c(nn2-c2ccccc2)CSC3)c1` has a survival of 66%. With `CCOC(=O)C1CCCN(C(=O)c2[nH]c3ccccc3c2Sc2ccc(Cl)cc2)C1` (configuration not stated) the survival was 75%. For `COc1ccc(C2C(=O)N(C3CCC(C)CC3)CC(=O)N2C2CCCCC2)cc1OC` (configuration not stated), the survival was 64%. Compound `CC(C)c1ccc(NC(=O)c2ccc(CN3CC(=O)N4CCCCC4C3=O)cc2)cc1` (configuration not stated) has a survival of 90%. `CCn1c(C(=O)NCc2cccc(Br)c2)cc2oc3ccccc3c21` was tested, and the survival was 7% (active). `Cc1ccc(Cn2c(C(C)NC(=O)c3ccccc3)nc3ccccc32)cc1` (configuration not stated) gave a survival of 91%. With `CCc1ccc(NC(=O)N(Cc2c[nH]c3ccccc23)C2CCCCCC2)cc1` the survival was 127%. Compound `O=C(Cn1cnc2onc(-c3ccc(F)cc3)c2c1=O)N1CCN(c2ccccc2F)CC1` has a survival of 71%. For `COC(=O)c1cc2oc3ccccc3c2n1Cc1cccc(C)c1`, the survival was 3% (active). Work on `Cc1nn2c(C)c(C(=O)NCc3ccc(OC(C)C)cc3)cnc2c1-c1ccc(F)cc1` yielded a survival of 76%. For `Cc1c(Cl)cccc1NC(=O)C1CCN(c2ncnc3c2nc2n3CCCCC2)CC1`, the survival was 129%. With `Cc1ccc(S(=O)(=O)c2nc(-c3ccccc3F)oc2N2CCCCC2)cc1` the survival was 17% (active). `O=c1sc2ccccc2n1CCc1ccccc1` gave a survival of 108%. `Cc1cc(C)cc(OCCn2c(C3CC(=O)N(c4ccccc4Cl)C3)nc3ccccc32)c1` (configuration not stated) showed a survival of 97%. Work on `Cc1c(CNC2CCCCCC2)c(C(=O)O)c(C)n1Cc1ccc(F)cc1` yielded a survival of 98%. With `CC(=O)c1ccc(N2CCN(c3ccc(NC(=O)c4ccc(F)cc4)cc3C(=O)O)CC2)cc1` the survival was 14% (active). For `Cc1cccc(N(C)C(=O)Cn2cnc3nc4c(cc3c2=O)CCCC4)c1`, the survival was -1% (active). In the case of `Cc1cc(C)c(Cn2c(C(O)c3ccccc3)nc3ccccc32)c(C)c1` (configuration not stated), the survival is reported as 11% (active). With `O=C1c2[nH]nc(-c3ccc(Br)cc3)c2C(c2cccc(O)c2)N1c1ccc(Cl)cc1` (configuration not stated) the survival was 1% (active). In the case of `CCc1ccccc1N(CC)C(=O)c1cc2c(s1)-c1ccccc1SC2`, the survival is reported as -1% (active). With `CCCN1CCN(CCCNC(=O)c2cc3c(=O)n(CC)c4ccccc4c3s2)CC1` the survival was 85%. In the case of `COc1ccc(C(=O)NC2CC(=O)N(c3ccc4c(c3)OCCO4)C2)cc1` (configuration not stated), the survival is reported as 143%. For `Fc1ccc(-c2nc(-c3cccs3)c(-c3cccs3)[nH]2)cc1`, the survival was 79%. Compound `CCc1ccc(NC(=O)CC2C(=O)N(c3cccc(OC)c3)C(=O)N2C2CCCC2)cc1` (configuration not stated) has a survival of 120%. With `CC(C)(C)OC(=O)N1CCC(c2c(C(=O)N3CCN(c4ncccn4)CC3)cnn2-c2ccc(F)cc2)CC1` the survival was -1% (active). With `CCc1ccccc1N1CC(c2nc3ccccc3n2CCCCOc2ccccc2OC)CC1=O` (configuration not stated) the survival was 93%. With `Cc1ccc2sc(N3CCN(C(=O)C4COc5ccccc5O4)CC3)nc2c1C` (configuration not stated) the survival was 148%. Compound `CCOc1ccc(NC(=O)CSc2ncc3c(n2)-c2ccccc2N(Cc2ccccc2C)S3(=O)=O)cc1` has a survival of 63%. `COc1ccc(CC(=O)Nc2c(C(=O)N3CCN(c4ccccc4)CC3)oc3ccccc23)cc1OC` was tested, and the survival was 76%. For `COc1ccc(-c2cnc(C)o2)cc1S(=O)(=O)Nc1ccc(C)c(F)c1`, the survival was 60%. Work on `Cc1cc2n(n1)C(c1cc(C(C)(C)C)c(O)cc1O)Nc1ccccc1-2` (configuration not stated) yielded a survival of 115%. In the case of `CC(=O)Nc1ccc2nc(SCCOc3ccccc3Cl)sc2c1`, the survival is reported as 9% (active). Work on `COc1ccccc1N1CCN(c2ncnc3c2cnn3-c2cc(Cl)ccc2C)CC1` yielded a survival of 136%. For `CCCCOC(=O)c1ccc(Nc2ncnc3c2cnn3-c2cccc(C)c2)cc1`, the survival was 88%. In the case of `COc1ccc(-c2nc(C)c(CCNC(=O)c3cc(OC)c(OC)c(OC)c3)s2)cc1OC`, the survival is reported as 57%. In the case of `Cc1cccc(C)c1-n1ncc(C(=O)NCCN2CCN(C)CC2)c1C1CCN(C(=O)OC(C)(C)C)CC1`, the survival is reported as 0% (active). For `COc1cccc(NS(=O)(=O)c2ccc3[nH]cc(C(=O)NCCc4ccc(C)cc4)c(=O)c3c2)c1`, the survival was 124%. In the case of `COc1ccc(C)cc1NC(c1nnc(-c2ccccc2)o1)c1ccc(F)cc1Cl` (configuration not stated), the survival is reported as 3% (active). Compound `CCc1ccc(OCC(=O)Nc2c(C(=O)c3ccccc3)oc3ccccc23)cc1` has a survival of 65%.
